The results in this text go back to the supplement of paper PMC6522484.

± gives the standard deviation of the averaged measurements.

This experiment relates to DLD1. Briefly: TCF/Wnt firefly luciferase reporter signal relative to plate median (fraction of plate median); higher = higher Wnt reporter signal. The following applies: 10 µM; treatment time 24 h; reporter: 7TFP. The gist of the method:
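Colorectal cancer cells expressing a stably transduced lentiviral TCF/Wnt firefly luciferase reporter were treated in 384-well plates with kinase inhibitor library compounds at a final 10 µM for 24 h. Firefly luciferase or CellTiterGlo luminescence was then read on parallel plates. Well signals were normalised to the plate median (webcellHTS2, additive, no log transformation) and averaged over two independent replicates.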
Turning to `C[C@@H](N)[C@H]1CC[C@H](C(=O)Nc2ccncc2)CC1`, the “TCF/Wnt firefly luciferase reporter signal” value amounted to 1.22 ± 0.092.

Take `Cc1csc(-c2nnc(Nc3ccc(Oc4ncccc4-c4ccnc(N)n4)cc3)c3ccccc23)c1`: the “TCF/Wnt firefly luciferase reporter signal” value amounted to 1.08 ± 0.11.

`CC(C)c1cnn2c(NCc3ccccc3)cc(NCCCCCCN)nc12`: the “TCF/Wnt firefly luciferase reporter signal” value stood at 1.27 ± 0.11.

On to `CNC(=O)c1cc(Oc2ccc(NC(=O)Nc3ccc(Cl)c(C(F)(F)F)c3)cc2)ccn1` [Sorafenib (Nexavar)], for which the “TCF/Wnt firefly luciferase reporter signal” value worked out at 0.959 ± 0.2.

With `Cc1cc2c(F)c(Oc3ncnn4cc(OC[C@@H](C)OC(=O)[C@H](C)N)c(C)c34)ccc2[nH]1`, the “TCF/Wnt firefly luciferase reporter signal” value turned out to be 1.03 ± 0.11.

In the case of `COc1cc(CCc2cc(NC(=O)c3ccc(N4CC(C)NC(C)C4)cc3)n[nH]2)cc(OC)c1` (centres undefined), the “TCF/Wnt firefly luciferase reporter signal” value was 0.794 ± 0.042.

For `CCCCOc1c(C(=O)c2c(F)cc(C)cc2F)c[nH]c2nncc1-2`, the “TCF/Wnt firefly luciferase reporter signal” value amounted to 0.489 ± 0.005.

With `CC(C)(C)c1cc(NC(=O)Nc2ccc(-c3cn4c(n3)sc3cc(OCCN5CCOCC5)ccc34)cc2)no1` [Quizartinib (AC220)], the “TCF/Wnt firefly luciferase reporter signal” value was determined as 0.789 ± 0.4.

In the case of `C[C@H](NC(=O)/C(C#N)=C/c1cccc(Br)n1)c1ccccc1`, the “TCF/Wnt firefly luciferase reporter signal” value came to 0.041 ± 0.011.
